Measurements published in a collection of fitness landscapes (doi:10.1016/j.celrep.2020.107928).
The full ranking holds about 81,000 sequences; the median of “one-hybrid fitness for binding NBS DNA” is about -0.1, and the highest 2% start at about 0.36. The sample holds the highest values, similar sequences and a random draw of the others, so the mix is not that of the screen.

B1: Caulobacter ParB omega fusion; a variant is named by its letters at X, in order, B8GW30 (parent)
chain: MESVVVGEPGMSEGRRGLGRGLSALLGEVDAAPAQAPGEQLGGSREAPIEILQRNPDQPRRTFREEDLEDLSNSIREKGVLQPILVRPSPDTAGEYQIVAGERAWRAAQRAGLKTVPIMVRELDDLAVLEIGIIENVQRADLNVLEEALSYKVLMEKFERTQENIAQTIGKSXSHVANXMRLLXLPDEVQSYLVSGELTAXHARAIAAAADPVALAKQIIEGGLSVRETEALARKAPNLSAGKSKGGRPPRVKDTDTQALESDLSSVLGLDVSIDHRGSTGTLTITYATLEQLDDLCNRLTRGI

Variants of: B1
Assay: one-hybrid fitness for binding NBS DNA (the Noc-binding site; scaled: cognate 1, non-cognate 0); higher = stronger binding
Settings: with NBS DNA site
Outline: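 Caulobacter ParB libraries with four specificity codons randomised were screened by bacterial one-hybrid selection in the E. coli USO strain, using a HIS3 reporter whose site lies 19 bp from the promoter. Selection ran for 48 hours at 37°C on M9 lacking histidine, with 0.1 mM IPTG and 5 mM 3-AT. Plasmids were Illumina-sequenced before and after selection, three replicate libraries were pooled, and variants with under 10 reads were dropped. Fitness is the log change in each variant's read ratio to wild type, rescaled against the cognate and non-cognate sites.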

one-hybrid fitness for binding NBS DNA, 0.541:
QAKH

one-hybrid fitness for binding NBS DNA, 0.562:
RKYS

one-hybrid fitness for binding NBS DNA, 0.342:
RYAS

one-hybrid fitness for binding NBS DNA, 0.236:
RKPT
QTTN

one-hybrid fitness for binding NBS DNA, 0.632:
QRNA

one-hybrid fitness for binding NBS DNA, 0.639:
RKST

one-hybrid fitness for binding NBS DNA, 0.395:
QRQM

one-hybrid fitness for binding NBS DNA, 0.297:
QHNH

one-hybrid fitness for binding NBS DNA, 0.388:
RCWS

one-hybrid fitness for binding NBS DNA, 0.335:
RKNH

one-hybrid fitness for binding NBS DNA, 0.245:
RKHH

one-hybrid fitness for binding NBS DNA, 0.425:
KKNT

one-hybrid fitness for binding NBS DNA, 0.467:
RKWS

one-hybrid fitness for binding NBS DNA, 0.583:
RKCT

one-hybrid fitness for binding NBS DNA, 0.384:
RKIR
QCRD

one-hybrid fitness for binding NBS DNA, 0.403:
RKIS

one-hybrid fitness for binding NBS DNA, 0.287:
QADT

one-hybrid fitness for binding NBS DNA, 0.385:
QTTH

one-hybrid fitness for binding NBS DNA, 0.498:
RKDT

one-hybrid fitness for binding NBS DNA, 0.427:
RAHT

one-hybrid fitness for binding NBS DNA, 0.461:
RTLT

one-hybrid fitness for binding NBS DNA, 0.344:
QHDT

one-hybrid fitness for binding NBS DNA, 0.698:
RKNT

one-hybrid fitness for binding NBS DNA, 0.57:
RTHT

one-hybrid fitness for binding NBS DNA, 0.688:
QRQS

one-hybrid fitness for binding NBS DNA, 0.362:
QRQC

one-hybrid fitness for binding NBS DNA, 0.432:
VRRT

one-hybrid fitness for binding NBS DNA, 0.223:
QTTC

one-hybrid fitness for binding NBS DNA, 0.554:
QFFG

one-hybrid fitness for binding NBS DNA, 0.418:
RCWT

one-hybrid fitness for binding NBS DNA, 0.429:
RKRH

one-hybrid fitness for binding NBS DNA, 0.374:
VRNT

one-hybrid fitness for binding NBS DNA, 0.32:
QAVQ
QSDT

one-hybrid fitness for binding NBS DNA, 0.448:
RMHT

one-hybrid fitness for binding NBS DNA, 0.292:
RSLT

one-hybrid fitness for binding NBS DNA, 0.544:
QRQH

one-hybrid fitness for binding NBS DNA, 0.401:
RKDH
QTRP

one-hybrid fitness for binding NBS DNA, 0.569:
QCNT

one-hybrid fitness for binding NBS DNA, 0.538:
RCHT

one-hybrid fitness for binding NBS DNA, 0.249:
KKYT
QLDT

one-hybrid fitness for binding NBS DNA, 0.228:
QRQD
RKYH

one-hybrid fitness for binding NBS DNA, 0.381:
KKRT

one-hybrid fitness for binding NBS DNA, 0.323:
QRQF

one-hybrid fitness for binding NBS DNA, 0.462:
QINT
QANT

one-hybrid fitness for binding NBS DNA, 0.666:
RKRS

one-hybrid fitness for binding NBS DNA, 0.649:
RKGT

one-hybrid fitness for binding NBS DNA, 0.606:
RKQT

one-hybrid fitness for binding NBS DNA, 0.225:
VRYT

one-hybrid fitness for binding NBS DNA, 0.309:
KKAT

one-hybrid fitness for binding NBS DNA, 0.595:
QFKR

one-hybrid fitness for binding NBS DNA, 0.263:
RFHT

one-hybrid fitness for binding NBS DNA, 0.361:
RKIT

one-hybrid fitness for binding NBS DNA, 0.356:
QAKN

one-hybrid fitness for binding NBS DNA, 0.273:
RKSC

one-hybrid fitness for binding NBS DNA, 0.222:
QCQH
QRQP

one-hybrid fitness for binding NBS DNA, 0.379:
QTRD

one-hybrid fitness for binding NBS DNA, ≤ 0.2:
VYRA
IHWG
RKQP
RPLT
RKQH
RKCQ
RKCM
YFSE
GPRA
PFTR
YKRA
NSHG
NIIS
GQRS
NYVI
EAFS
LCHL
RKGQ
RTLY
RTLP
RKNQ
RFWT
RKNG
RNGC
RYHW
PRPF
NTFG
PTNR
VRMT
RKLK
RKSF
RKLY
RKDF
IDAR
TMSR
SFKS
WVLY
SIAR
RKVI
KPTD
SPSM
RVWC
RKHP
RPWT
NLDC
PTPS
QHQH
QREQ
QCQM
QSQM
QLQQ
WQMR
TQQR
EVHL
DGGN
RFYH
ATCR
LYYL
KGWY
YQPD
NYIC
TPDF
QTTD
QTTP
DYIR
VVWY
HIDC
RKWN
RPWS
RKYD
RKRP
RKWD
RKYP
VTLY
TYNS
QTTI
HNLL
CGRS
WGSW
SGTG
DHMC
QRPE
EVQC
LFWV
RKIP
RKDN
RKPS
RPIR
RKPR
RKRD
SRFC
FDKC
SRTT
PLES
WGAE
WTLY
RKLP
RKLD
ISNA
YLVK
QWGI
QPDA
TKKF
TGPI
SSSR
GRQQ
PLWH
KPII
RDGI
NLSK
QAKD
QAKP
CHHT
ELRT
KHQT
KKNN
KKDT
KKQP
YQVF
LPAV
QGMS
PQVE
PMPS
FPGC
QLNN
QFNT
QIDT
QPNT
QINH
QSND
MQSN
EVQG
AVQR
DELG
YHGF
ENKN
PKSC
EETG
PKIC
QFDT
QAND
QPDT
SMIR
HYMR
SMAM
VWNK
TTMW
QTYD
QTDN
QTYP
QTDD
QTYN
QPRD
AYPY
GIDC
LSKY
CYIS
NMYI
PGKG
REGE
SGQC
TFKE
GTES
WLDV
QYEV
CNVT
ADWS
MSTF
VRKE
VRDT
VCRT
VCNT
VCKT
VRVT
FQNR
ARIY
LLCL
RTHP
RIHF
RIHY
RTHN
RNHT
RGHT
RHHK
TCRD
THRD
YERR
FARS
YKWR
GHSC
LSHC
RAHQ
RMHH
RMHP
RPHT
RAHK
AGWC
CVAV
ANSI
SVIN
CNSM
QFFS
QFYR
QFDR
QFVR
QFAR
QFYG
QFAG
QFKH

one-hybrid fitness for binding NBS DNA, 0.439:
QFFR

one-hybrid fitness for binding NBS DNA, 0.408:
QAKQ

one-hybrid fitness for binding NBS DNA, 0.257:
QANA

one-hybrid fitness for binding NBS DNA, 0.618:
QAKS

one-hybrid fitness for binding NBS DNA, 0.45:
QLNT

one-hybrid fitness for binding NBS DNA, 0.456:
RKWT

one-hybrid fitness for binding NBS DNA, 0.528:
QTTS

one-hybrid fitness for binding NBS DNA, 0.332:
QARQ

one-hybrid fitness for binding NBS DNA, 0.271:
QTYH

one-hybrid fitness for binding NBS DNA, 0.476:
QSNT

one-hybrid fitness for binding NBS DNA, 0.436:
RCLT

one-hybrid fitness for binding NBS DNA, 0.246:
RKRQ

one-hybrid fitness for binding NBS DNA, 0.532:
RIHT

one-hybrid fitness for binding NBS DNA, 0.215:
RSWT

one-hybrid fitness for binding NBS DNA, 0.645:
RKHT

one-hybrid fitness for binding NBS DNA, 0.419:
RHHT

one-hybrid fitness for binding NBS DNA, 0.643:
RKYT

one-hybrid fitness for binding NBS DNA, 0.393:
KKQT
VRKT

one-hybrid fitness for binding NBS DNA, 0.226:
QAVS

one-hybrid fitness for binding NBS DNA, 0.579:
RKLT

one-hybrid fitness for binding NBS DNA, 0.397:
QRQQ

one-hybrid fitness for binding NBS DNA, 0.496:
RKLS

one-hybrid fitness for binding NBS DNA, 0.695:
QTRH

one-hybrid fitness for binding NBS DNA, 0.218:
RKGM

one-hybrid fitness for binding NBS DNA, 0.258:
RKRN

one-hybrid fitness for binding NBS DNA, 0.219:
QSRD

one-hybrid fitness for binding NBS DNA, 0.49:
QHNT

one-hybrid fitness for binding NBS DNA, 0.216:
TRKM

one-hybrid fitness for binding NBS DNA, 0.279:
RIWT

one-hybrid fitness for binding NBS DNA, 0.402:
QRQN
RSHT

one-hybrid fitness for binding NBS DNA, 0.238:
RKRG
RSWS

one-hybrid fitness for binding NBS DNA, 0.676:
RKRT

one-hybrid fitness for binding NBS DNA, 0.369:
QCDT

one-hybrid fitness for binding NBS DNA, 0.543:
QTRN

one-hybrid fitness for binding NBS DNA, 0.441:
QFRR

one-hybrid fitness for binding NBS DNA, 0.294:
QHNA

one-hybrid fitness for binding NBS DNA, 0.394:
QRDA
